Assay results taken from PubChem BioAssay (EPA / NIEHS).
Results filed as inconclusive are left out. Calls of active or inactive are those of the source. Rule for the calls, unless noted: active = hit-call score of the fitted dose curve at least 0.9, where 1 is the maximum; inconclusive = response in the unintended direction; inactive = score below 0.9.

Tests used:
[1] = biological target: Nuclear receptor subfamily 1 group I member 3 (Homo sapiens) (UniProt Q14994); assay: ATG_CAR_TRANS: Attagene TRANS-FACTORIAL HepG2 Assay for human Constitutive Androstane Receptor (CAR) (AID 2282969); conditions: HepG2 Attagene TRANS-FACTORIAL CAR reporter;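 note: activators raise reporter mRNA above DMSO so AC50 marks induction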
Sequence of Nuclear receptor subfamily 1 group I member 3 (Homo sapiens) (Q14994 whole entry, looked up, the tested form may be a part): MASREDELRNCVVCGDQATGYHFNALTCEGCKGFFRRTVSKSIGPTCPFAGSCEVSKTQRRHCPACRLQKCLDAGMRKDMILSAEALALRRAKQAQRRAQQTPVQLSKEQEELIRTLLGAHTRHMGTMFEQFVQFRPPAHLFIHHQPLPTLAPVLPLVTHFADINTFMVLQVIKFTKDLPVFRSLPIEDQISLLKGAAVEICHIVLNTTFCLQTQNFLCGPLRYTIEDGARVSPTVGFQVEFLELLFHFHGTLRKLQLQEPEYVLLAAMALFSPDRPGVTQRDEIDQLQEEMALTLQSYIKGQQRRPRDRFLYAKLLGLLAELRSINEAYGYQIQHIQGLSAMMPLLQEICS
Outline: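 HepG2 cells transiently transfected with GAL4-UAS reporter units; TRANS format reads activity of exogenous chimeric NR-Gal4 protein. After 24 h dosing, reporter mRNA quantified by RT-PCR, 6-FAM labelling and capillary electrophoresis; gain of signal fitted against DMSO.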

[2] = biological target: X-box-binding protein 1 (Homo sapiens) (UniProt P17861); assay: ATG_Xbp1_CIS: Attagene CIS-FACTORIAL HepG2 Assay for human X-box Binding Protein 1 (XBP1) (AID 2282972; active = hit-call score of the fitted dose curve at least 0.9, where 1 is the maximum; inactive = score below 0.9); conditions: HepG2 XBP1 cis-element reporter, Attagene multiplex; actives raise or lower the signal
Sequence of X-box-binding protein 1 (Homo sapiens) (P17861 whole entry, looked up): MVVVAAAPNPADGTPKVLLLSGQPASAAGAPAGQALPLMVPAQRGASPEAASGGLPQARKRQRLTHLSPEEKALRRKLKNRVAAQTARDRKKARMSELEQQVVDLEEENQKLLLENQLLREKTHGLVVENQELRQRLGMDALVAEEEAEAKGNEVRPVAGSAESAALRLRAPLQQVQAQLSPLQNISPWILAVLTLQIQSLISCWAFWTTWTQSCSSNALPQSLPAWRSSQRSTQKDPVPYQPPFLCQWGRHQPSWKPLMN
Outline: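 HepG2 cells transiently transfected with cis-regulated multiple reporter transcription units; endogenous transcription factor activity measured 24 hours after chemical dosing. Reporter mRNA quantified by RT-PCR, 6-FAM primer extension, HpaI digestion and capillary electrophoresis; bidirectional fitting versus DMSO.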

[3] = biological target: Oxysterols receptor LXR-beta (Homo sapiens) (UniProt P55055); assay: ATG_LXRb_TRANS: Attagene TRANS-FACTORIAL HepG2 Assay for human Liver X Receptor beta (LXRb) (AID 2282981); conditions: HepG2 Attagene TRANS GAL4-LXRb reporter, mRNA
Sequence of Oxysterols receptor LXR-beta (Homo sapiens) (P55055 whole entry, looked up, the tested form may be a part): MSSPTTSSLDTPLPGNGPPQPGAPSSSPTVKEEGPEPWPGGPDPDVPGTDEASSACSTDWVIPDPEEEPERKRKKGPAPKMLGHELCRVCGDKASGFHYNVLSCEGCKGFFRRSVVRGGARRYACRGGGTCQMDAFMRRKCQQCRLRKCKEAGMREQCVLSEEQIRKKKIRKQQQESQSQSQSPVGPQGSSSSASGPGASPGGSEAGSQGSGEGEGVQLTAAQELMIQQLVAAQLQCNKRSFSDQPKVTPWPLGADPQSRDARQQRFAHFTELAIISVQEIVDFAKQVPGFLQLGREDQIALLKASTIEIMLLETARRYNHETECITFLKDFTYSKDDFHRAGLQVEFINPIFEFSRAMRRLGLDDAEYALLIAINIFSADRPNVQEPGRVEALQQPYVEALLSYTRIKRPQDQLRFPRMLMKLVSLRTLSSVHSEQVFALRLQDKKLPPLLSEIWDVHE
Outline: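 HepG2 cells transiently transfected with GAL4-UAS reporter units for chimeric NR-Gal4 proteins, dosed for 24 h. Reporter transcripts measured by RT-PCR and capillary electrophoresis; gain-of-signal fitting relative to DMSO.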

[4] = ATG_M_06_TRANS: Attagene TRANS-FACTORIAL HepG2 Assay for M06 Transcription Factor (Internal Marker) (AID 2282983); conditions: HepG2 Attagene TRANS M06 internal marker reporter
Outline: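 HepG2 cells transiently transfected with multiplexed GAL4-UAS reporter transcription units; after 24 h compound exposure, reporter mRNA measured by RT-PCR, FAM-labelled primer extension, HpaI digestion and capillary electrophoresis. Gain-of-signal fitted versus DMSO baseline; background control readout.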

[5] = ATG_M_32_TRANS: Attagene TRANS-FACTORIAL HepG2 Assay for M32 Transcription Factor (Internal Marker) (AID 2282984); conditions: HepG2 Attagene TRANS M32 internal marker reporter
Outline: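 HepG2 cells transiently transfected with GAL4-UAS reporter units, dosed for 24 hours. Reporter mRNA quantified by RT-PCR, 6-FAM labelling, HpaI digestion and capillary electrophoresis; internal-marker signal fitted upward relative to DMSO.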

[6] = biological target: Transcriptional activator Myb (Homo sapiens) (UniProt P10242); assay: ATG_Myb_CIS: Attagene CIS-FACTORIAL HepG2 Assay for human Myeloblastosis (Myb) Proto-Oncogene Transcription Factor (AID 2282986; active = hit-call score of the fitted dose curve at least 0.9, where 1 is the maximum; inactive = score below 0.9); conditions: HepG2 Attagene CIS-FACTORIAL Myb reporter transcription; actives raise or lower the signal
Outline: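 Transiently transfected HepG2 cells, treated 24 h. Reporter mRNA quantified by RT-PCR/capillary electrophoresis; bidirectional fit relative to DMSO.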

[7] = biological target: Myc proto-oncogene protein (Homo sapiens) (UniProt P01106); assay: ATG_Myc_CIS: Attagene CIS-FACTORIAL HepG2 Assay for human Myelocytomatosis (Myc) Proto-Oncogene Transcription Factor (AID 2282990; active = hit-call score of the fitted dose curve at least 0.9, where 1 is the maximum; inactive = score below 0.9); conditions: HepG2, Attagene cis-reporter transcription factor activity; actives raise or lower the signal
Outline: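 Transiently transfected HepG2 cells bearing cis-promoter reporter units for endogenous transcription factors; 24 h exposure. Reporter mRNA measured by RT-PCR, 6-FAM primer extension, HpaI cut and capillary electrophoresis; bidirectional fit relative to DMSO.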

[8] = biological target: Nuclear respiratory factor 1 (Homo sapiens) (UniProt Q16656); assay: ATG_NRF1_CIS: Attagene CIS-FACTORIAL HepG2 Assay for human Nuclear Respiratory Factor 1 (NRF1) Orphan Gene (AID 2282987; active = hit-call score of the fitted dose curve at least 0.9, where 1 is the maximum; inactive = score below 0.9); conditions: HepG2 NRF1 cis-element reporter, Attagene multiplex; actives raise or lower the signal
Sequence of Nuclear respiratory factor 1 (Homo sapiens) (Q16656 whole entry, looked up, the tested form may be a part): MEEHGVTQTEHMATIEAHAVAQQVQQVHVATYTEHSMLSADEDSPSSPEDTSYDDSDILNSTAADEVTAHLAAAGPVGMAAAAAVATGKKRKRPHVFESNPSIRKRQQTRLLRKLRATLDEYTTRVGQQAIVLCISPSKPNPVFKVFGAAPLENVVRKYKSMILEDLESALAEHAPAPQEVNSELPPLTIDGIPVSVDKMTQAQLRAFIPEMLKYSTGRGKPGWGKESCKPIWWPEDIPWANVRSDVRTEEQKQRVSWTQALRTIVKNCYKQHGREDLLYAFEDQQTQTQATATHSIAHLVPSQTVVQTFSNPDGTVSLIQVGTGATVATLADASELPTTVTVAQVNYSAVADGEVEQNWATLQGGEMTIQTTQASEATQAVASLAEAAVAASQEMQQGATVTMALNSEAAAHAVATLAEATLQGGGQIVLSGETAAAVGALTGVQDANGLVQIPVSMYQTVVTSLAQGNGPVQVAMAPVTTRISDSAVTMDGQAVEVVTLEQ
Outline: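 Cells (HepG2, transient MRTU transfection) are exposed to compound for 24 h, then RNA isolated and reporter mRNA amplified and fluorescently labelled. Fragments are separated by capillary electrophoresis; signal change is fitted bidirectionally relative to DMSO.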

[9] = ATG_NFI_CIS: Attagene CIS-FACTORIAL HepG2 Assay for human Nuclear Factor I (NFI) (AID 2282989; active = hit-call score of the fitted dose curve at least 0.9, where 1 is the maximum; inactive = score below 0.9); conditions: HepG2 cis-regulatory reporter, NFI response element transcription; actives raise or lower the signal
Outline: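 Endogenous TF activity in HepG2 cells transiently transfected with cis-element-driven multiplexed reporter units, read 24 h after dosing. Reporter mRNA quantified by RT-PCR, 6-FAM labelling, HpaI digestion and capillary electrophoresis; bidirectional fit versus DMSO.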

[10] = biological target: Estrogen receptor (Homo sapiens) (UniProt P03372); assay: ATG_ERa_TRANS: Attagene TRANS-FACTORIAL HepG2 Assay for human Estrogen Receptor alpha (ERa) (AID 2282970); conditions: HepG2 Attagene TRANS ERa GAL4 reporter, mRNA
Sequence of Estrogen receptor (Homo sapiens) (P03372 whole entry, looked up, the tested form may be a part): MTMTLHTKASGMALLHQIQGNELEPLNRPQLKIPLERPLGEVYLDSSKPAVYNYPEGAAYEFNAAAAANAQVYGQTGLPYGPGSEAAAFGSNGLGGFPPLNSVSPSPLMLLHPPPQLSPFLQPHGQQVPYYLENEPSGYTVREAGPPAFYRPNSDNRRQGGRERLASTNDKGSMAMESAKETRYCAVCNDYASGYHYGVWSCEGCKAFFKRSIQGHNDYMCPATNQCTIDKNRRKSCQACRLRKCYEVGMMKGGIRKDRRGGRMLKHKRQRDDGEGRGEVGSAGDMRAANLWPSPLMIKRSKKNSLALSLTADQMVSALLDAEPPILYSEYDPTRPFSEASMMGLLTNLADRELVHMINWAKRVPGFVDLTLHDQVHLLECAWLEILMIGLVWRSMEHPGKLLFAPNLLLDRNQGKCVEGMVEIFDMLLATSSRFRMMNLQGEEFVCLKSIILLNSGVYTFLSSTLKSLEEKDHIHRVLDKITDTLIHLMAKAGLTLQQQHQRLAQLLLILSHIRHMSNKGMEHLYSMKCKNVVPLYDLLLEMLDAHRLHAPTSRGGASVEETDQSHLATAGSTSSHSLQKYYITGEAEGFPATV
Outline: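 HepG2 cells transiently transfected with multiplexed GAL4-UAS reporter units; ERa activity read via exogenous chimeric NR-Gal4 protein. After 24 hour compound exposure, reporter mRNA measured by RT-PCR with 6-FAM labelling and capillary electrophoresis; gain-of-signal fitted relative to DMSO.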

[11] = biological target: Steroid hormone receptor ERR1 (Homo sapiens) (UniProt P11474); assay: ATG_ERRa_TRANS: Attagene TRANS-FACTORIAL HepG2 Assay for human Estrogen-Related Receptor alpha (ERRa) (AID 2282971); conditions: HepG2 Attagene TRANS reporter, ERRa transactivation
Sequence of Steroid hormone receptor ERR1 (Homo sapiens) (P11474 whole entry, looked up, the tested form may be a part): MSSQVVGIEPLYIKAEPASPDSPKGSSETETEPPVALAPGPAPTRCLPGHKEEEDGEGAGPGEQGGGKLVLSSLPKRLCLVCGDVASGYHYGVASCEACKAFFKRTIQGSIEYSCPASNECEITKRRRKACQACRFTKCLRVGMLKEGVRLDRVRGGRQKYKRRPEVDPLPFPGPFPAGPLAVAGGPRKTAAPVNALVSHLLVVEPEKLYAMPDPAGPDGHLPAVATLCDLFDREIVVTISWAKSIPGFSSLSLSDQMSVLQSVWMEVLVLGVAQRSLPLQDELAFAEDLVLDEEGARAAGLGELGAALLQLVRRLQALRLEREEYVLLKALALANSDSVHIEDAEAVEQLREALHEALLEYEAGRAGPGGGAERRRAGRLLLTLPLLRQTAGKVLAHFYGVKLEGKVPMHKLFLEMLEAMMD
Outline: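 HepG2 cells transiently transfected with multiplexed GAL4-UAS reporter units reading chimeric ERRa-Gal4 activity; 24 h compound exposure. Reporter mRNA measured by RT-PCR, 6-FAM labelling, HpaI digest and capillary electrophoresis; gain of signal fitted versus DMSO baseline.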

[12] = biological target: Androgen receptor (Homo sapiens) (UniProt P10275); assay: ATG_AR_TRANS: Attagene TRANS-FACTORIAL HepG2 Assay for human Androgen Receptor (AR) (AID 2282973); conditions: HepG2 Attagene TRANS-FACTORIAL AR reporter transcription
Outline: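 HepG2 cells transiently transfected with multiplexed GAL4-UAS reporter units and chimeric NR-Gal4 fusion; 24 h compound exposure. Reporter mRNA measured by RT-PCR, 6-FAM labelling, HpaI digestion and capillary electrophoresis; gain-of-signal fitted relative to DMSO baseline.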

[13] = ATG_M_19_TRANS: Attagene TRANS-FACTORIAL HepG2 Assay for M19 Transcription Factor (Internal Marker) (AID 2282974); conditions: HepG2 Attagene TRANS-FACTORIAL M19 internal marker reporter
Outline: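 Reporter mRNA induction was measured in transfected HepG2 cells 24 h after dosing. Endpoint fitted upward relative to DMSO and serves as a background control within the multiplexed TRANS panel.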

[14] = biological target: Estrogen-related receptor gamma (Homo sapiens) (UniProt P62508); assay: ATG_ERRg_TRANS: Attagene TRANS-FACTORIAL HepG2 Assay for human Estrogen-Related Receptor gamma (ERRg) (AID 2282977); conditions: HepG2 Attagene TRANS reporter, ERRg transactivation;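 note: hits increase reporter signal over DMSO so potencies reflect activators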
Sequence of Estrogen-related receptor gamma (Homo sapiens) (P62508 whole entry, looked up, the tested form may be a part): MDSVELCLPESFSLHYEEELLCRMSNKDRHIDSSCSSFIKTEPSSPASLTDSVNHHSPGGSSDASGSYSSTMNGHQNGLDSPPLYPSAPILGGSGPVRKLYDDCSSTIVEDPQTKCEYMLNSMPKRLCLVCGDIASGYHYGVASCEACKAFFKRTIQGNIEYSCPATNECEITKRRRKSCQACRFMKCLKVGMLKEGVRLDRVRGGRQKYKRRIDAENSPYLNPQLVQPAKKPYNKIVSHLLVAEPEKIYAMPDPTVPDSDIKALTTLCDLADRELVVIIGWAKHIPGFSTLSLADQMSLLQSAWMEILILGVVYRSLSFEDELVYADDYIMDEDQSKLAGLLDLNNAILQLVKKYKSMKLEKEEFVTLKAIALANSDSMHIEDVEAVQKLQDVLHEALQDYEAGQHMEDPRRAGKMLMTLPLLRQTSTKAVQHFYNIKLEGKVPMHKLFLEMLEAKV
Outline: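 HepG2 cells transiently transfected with multiplexed GAL4-UAS reporter units driven by chimeric NR-Gal4 proteins; 24 h exposure. Reporter mRNA quantified by RT-PCR, fluorescent labelling, HpaI digestion and capillary electrophoresis; gain of signal vs DMSO.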

[15] = biological target: Glucocorticoid receptor (Homo sapiens) (UniProt P04150); assay: ATG_GR_TRANS: Attagene TRANS-FACTORIAL HepG2 Assay for human Glucocorticoid Receptor (GR) (AID 2282978); conditions: HepG2 Attagene TRANS GR reporter, mRNA transcription;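 note: activators score as hits since higher reporter transcript over DMSO is fitted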
Outline: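 Reporter transcript levels, detected by fluorescence after RT-PCR and capillary electrophoresis, served as the endpoint. HepG2 cells bearing transfected GAL4-UAS reporters responsive to NR-GAL4 chimeras were incubated with compound 24 h; DMSO defined baseline.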

[16] = biological target: Hepatocyte nuclear factor 4-alpha (Homo sapiens) (UniProt P41235); assay: ATG_HNF4a_TRANS: Attagene TRANS-FACTORIAL HepG2 Assay for human Hepatocyte Nuclear Factor 4 alpha (HNF4a) (AID 2282982); conditions: HepG2 HNF4a transactivation reporter, mRNA readout
Sequence of Hepatocyte nuclear factor 4-alpha (Homo sapiens) (P41235 whole entry, looked up, the tested form may be a part): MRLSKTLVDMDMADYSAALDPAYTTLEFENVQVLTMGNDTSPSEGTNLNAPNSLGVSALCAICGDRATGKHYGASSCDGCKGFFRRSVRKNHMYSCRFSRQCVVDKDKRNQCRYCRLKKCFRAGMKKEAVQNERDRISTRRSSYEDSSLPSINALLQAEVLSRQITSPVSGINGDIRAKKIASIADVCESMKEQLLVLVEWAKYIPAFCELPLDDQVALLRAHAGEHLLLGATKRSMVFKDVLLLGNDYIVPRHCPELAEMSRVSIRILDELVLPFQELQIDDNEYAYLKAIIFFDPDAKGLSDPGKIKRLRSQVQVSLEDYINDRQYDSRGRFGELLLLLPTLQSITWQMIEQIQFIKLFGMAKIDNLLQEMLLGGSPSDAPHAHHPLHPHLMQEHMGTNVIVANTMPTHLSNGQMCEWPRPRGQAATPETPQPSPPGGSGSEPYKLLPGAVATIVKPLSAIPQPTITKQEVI
Outline: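 HepG2 cells transiently transfected with HNF4a-Gal4 chimera and GAL4-UAS reporter units, dosed for 24 h. Reporter mRNA measured by RT-PCR, fluorescent primer extension and capillary electrophoresis; gain-of-signal fitted relative to DMSO.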

[17] = biological target: Nuclear receptor subfamily 4 group A member 2 (Homo sapiens) (UniProt P43354); assay: ATG_NURR1_TRANS: Attagene TRANS-FACTORIAL HepG2 Assay for human Nuclear Receptor Related Protein 1 (NURR1) (AID 2282985); conditions: HepG2 Attagene TRANS reporter, mRNA readout
Sequence of Nuclear receptor subfamily 4 group A member 2 (Homo sapiens) (P43354 whole entry, looked up, the tested form may be a part): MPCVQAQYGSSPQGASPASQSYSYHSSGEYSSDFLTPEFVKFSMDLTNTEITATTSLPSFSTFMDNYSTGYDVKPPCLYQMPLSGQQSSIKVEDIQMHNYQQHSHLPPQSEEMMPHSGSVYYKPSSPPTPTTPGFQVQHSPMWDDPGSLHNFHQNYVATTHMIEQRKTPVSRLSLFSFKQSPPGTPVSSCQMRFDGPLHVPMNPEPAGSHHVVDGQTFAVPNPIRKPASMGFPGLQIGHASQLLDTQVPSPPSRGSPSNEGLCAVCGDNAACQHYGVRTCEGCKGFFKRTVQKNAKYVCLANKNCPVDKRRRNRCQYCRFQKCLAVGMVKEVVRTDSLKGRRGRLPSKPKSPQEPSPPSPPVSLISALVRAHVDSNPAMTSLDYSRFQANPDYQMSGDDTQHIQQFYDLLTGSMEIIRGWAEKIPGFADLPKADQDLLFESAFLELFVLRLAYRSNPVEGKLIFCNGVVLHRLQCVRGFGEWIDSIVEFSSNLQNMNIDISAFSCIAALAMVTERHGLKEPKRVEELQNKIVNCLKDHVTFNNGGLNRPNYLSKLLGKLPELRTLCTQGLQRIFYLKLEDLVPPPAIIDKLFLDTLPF
Outline: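 HepG2 cells transiently transfected with NURR1-Gal4 chimera and GAL4-UAS reporter units; after 24 hr compound exposure, reporter mRNA quantified by RT-PCR and capillary electrophoresis; gain of signal fitted against DMSO.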

[18] = ATG_GAL4_TRANS: Attagene TRANS-FACTORIAL HepG2 Assay for GAL4 (Internal Marker) (AID 2282976); conditions: HepG2 Attagene TRANS GAL4 internal marker reporter
Outline: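 HepG2 cells transiently transfected with multiplexed GAL4-UAS reporter constructs were dosed for 24 h. Reporter mRNA was measured by RT-PCR, 6-FAM primer extension, HpaI digestion and capillary electrophoresis, and gain of signal was fitted relative to DMSO.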

[19] = biological target: Bile acid receptor (Homo sapiens) (UniProt Q96RI1); assay: ATG_FXR_TRANS: Attagene TRANS-FACTORIAL HepG2 Assay for Farnesoid X Receptor (FXR) (AID 2282979); conditions: HepG2 Attagene TRANS FXR-GAL4 reporter transcription;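 note: hits raise reporter mRNA above DMSO so AC50 marks FXR activation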
Sequence of Bile acid receptor (Homo sapiens) (Q96RI1 whole entry, looked up, the tested form may be a part): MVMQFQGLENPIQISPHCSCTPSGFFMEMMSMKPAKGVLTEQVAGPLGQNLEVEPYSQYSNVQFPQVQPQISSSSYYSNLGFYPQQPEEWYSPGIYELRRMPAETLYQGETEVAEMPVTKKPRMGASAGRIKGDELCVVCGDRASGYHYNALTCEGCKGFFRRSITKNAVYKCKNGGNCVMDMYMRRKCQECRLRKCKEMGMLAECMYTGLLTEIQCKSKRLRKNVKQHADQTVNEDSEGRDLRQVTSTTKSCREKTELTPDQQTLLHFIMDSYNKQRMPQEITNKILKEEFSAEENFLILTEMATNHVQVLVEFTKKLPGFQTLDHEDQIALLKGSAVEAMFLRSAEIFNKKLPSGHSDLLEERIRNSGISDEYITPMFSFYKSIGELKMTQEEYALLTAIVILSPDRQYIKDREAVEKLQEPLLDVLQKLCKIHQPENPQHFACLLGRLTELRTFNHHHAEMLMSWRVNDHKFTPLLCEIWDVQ
Outline: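 HepG2 cells transiently transfected with reporter constructs in which a chimeric FXR-GAL4 protein drives a GAL4-UAS reporter; 24 h compound exposure. Reporter mRNA measured by RT-PCR, FAM labelling, HpaI digestion and capillary electrophoresis; gain-of-signal versus DMSO.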

[20] = biological target: Oxysterols receptor LXR-alpha (Homo sapiens) (UniProt Q13133); assay: ATG_LXRa_TRANS: Attagene TRANS-FACTORIAL HepG2 Assay for human Liver X Receptor alpha (LXRa) (AID 2282980); conditions: HepG2 Attagene TRANS reporter, LXRa transactivation
Outline: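 HepG2 cells were transiently transfected with multiplexed reporter units driven by chimeric LXRa–GAL4 fusion proteins, then dosed for 24 h. Reporter mRNA was quantified by RT-PCR, fluorescent labelling and capillary electrophoresis; gain of signal fitted against DMSO baseline.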

Measured: AC50

Oc1c(Cl)cc(Cl)cc1Cl
inactive: [1] | [2] | [3] | [4] | [5] | [6] | [7]

c1ccc2c(c1)Oc1ccccc1O2
inactive: [1] | [2] | [6] | [8] | [9] | [7]

O=C1c2ccccc2C(=O)C1C(=O)C(c1ccccc1)c1ccc(Cl)cc1 (stereo not drawn)
active: [2] 5.66 µM | [13] 163 µM | [17] 4.69 µM | [6] 173 µM | [7] 27.1 µM
inactive: [10] | [11] | [12] | [14] | [15] | [16] | [9]

CCCCCCCCCCCCc1cccc(S(=O)(=O)O)c1
inactive: [1] | [2] | [4] | [17] | [6] | [8] | [9] | [7]

C#CCO
inactive: [1] | [2] | [18] | [3] | [4] | [5] | [6] | [9] | [7]

CC1(C)[C@H](C(=O)O[C@H](C#N)c2cccc(Oc3ccccc3)c2)[C@@H]1/C=C(\Cl)C(F)(F)F
not listed: [3] | [10] | [11] | [12] | [13] | [14] | [20]
inactive: all other assays above

Nc1ccc(N)cc1
not listed: [4] | [10] | [11] | [12] | [14] | [15] | [17]
inactive: all other assays above

C=C(C)C(=O)OCCCCOC(=O)C(=C)C
not listed: [1] | [4] | [8] | [12] | [14] | [15] | [19] | [20]
inactive: all other assays above

CCOc1ccc(N)cc1
inactive: [10] | [11] | [2] | [13] | [14] | [16] | [17] | [6] | [8] | [9] | [7]

CCOC(=O)C(SP(=S)(OC)OC)c1ccccc1 (stereo not drawn)
active: [19] 30.7 µM
not listed: [4] | [6] | [7] | [10] | [11] | [12] | [15] | [16]
inactive: all other assays above
